“And” between values parts separate entries of the source, which are not always exact repeats. Equal values may be shown once. Results filed as inconclusive are left out. Unmarked numbers belong to inactive results. The source made the active and inactive calls. Calls follow the shape of the dose curve; as a rule, active = well fitted activation curve with a large enough effect; inconclusive = small, poorly fitted or top-dose-only effect; inactive = no such curve, though single readings can be large or run the other way.
Potency is read from the fitted curve at half-maximal effect.

Chain of Cellular tumor antigen p53 (Homo sapiens) (P04637 whole entry, looked up): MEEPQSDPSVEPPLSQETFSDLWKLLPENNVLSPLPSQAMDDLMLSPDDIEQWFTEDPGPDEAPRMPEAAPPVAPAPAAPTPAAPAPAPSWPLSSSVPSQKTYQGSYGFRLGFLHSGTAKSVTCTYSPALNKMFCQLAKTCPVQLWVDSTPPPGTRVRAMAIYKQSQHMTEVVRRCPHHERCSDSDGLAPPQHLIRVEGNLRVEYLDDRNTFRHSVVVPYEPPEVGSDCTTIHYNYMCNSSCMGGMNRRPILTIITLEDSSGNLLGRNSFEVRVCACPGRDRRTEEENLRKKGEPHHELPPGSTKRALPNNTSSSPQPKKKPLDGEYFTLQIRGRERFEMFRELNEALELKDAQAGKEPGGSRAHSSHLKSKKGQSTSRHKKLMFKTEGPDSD

This test has as its target Cellular tumor antigen p53 (Homo sapiens) (UniProt P04637). As to the kind of experiment: Primary qHTS for small molecule compounds that upregulate eGFP-tagged delta133p53alpha (in N-terminal) cells. (AID 2060322). Also: nearly all actives have a fitted effect of over 75% in size.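 As to activation: cells pre-induced with doxycycline then dosed without doxycycline; series mostly up to about 56 µM; 0% = DMSO vehicle and 100% = reference activator.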 Particulars: NCI-H358 eGFP-delta133p53alpha fluorescence, 24 h; activation: hits give high values. In outline: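 NCI-H358 cells pre-induced 24 h with 10 ng/ml doxycycline for eGFP-delta133p53alpha, plated dox-free and exposed 24 h at 37C to titrated compounds. Fixed, Hoechst-stained; gated GFP peak intensity by laser scanning cytometry, normalized to DMSO (0%) and 57.5 uM 5-azacytidine (100%).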
In general terms: qHTS replaces the single test concentration by a dilution series.
With `CCOC(=O)[C@H](CCc1ccccc1)N[C@@H](C)C(=O)N1Cc2ccccc2C[C@H]1C(=O)O`, the activation was 17.6%.

For the compound `NC(=O)c1ncn([C@@H]2O[C@H](CO)[C@@H](O)[C@@H]2O)c1O`, the activation was -3.98%.

For the compound `O=C(O)c1ccccn1`, the activation was 17.6%.

As for `O=C(C1CCCCC1)N1CC(=O)N2CCCc3ccccc3C2C1` (stereo not given), the activation was 4.18%.

On to `Nc1ccc(S(=O)(=O)NC(=O)c2ccccc2)cc1`, for which the activation was 5.08%.

For the compound `Cc1cccc(C)c1NC(=O)c1cc(S(N)(=O)=O)c(Cl)cc1O`, the activation was -9.21%.

As for `CCC(Sc1nnc2c(n1)[nH]c1ccccc12)C(=O)N1c2ccccc2Sc2ccccc21` (stereo not given), the activation was 12.3%.

For `Nc1nc(F)nc2c1ncn2[C@@H]1O[C@H](COP(=O)(O)O)[C@@H](O)[C@H]1O`, the activation was -4.99%.

`CCCCC(=O)OCC(=O)[C@H]1[C@H](C)C[C@H]2[C@@H]3C[C@H](F)C4=CC(=O)C=C[C@]4(C)[C@@]3(F)[C@@H](O)C[C@@]21C`: the activation was -6.21%.

Consider `COc1cc(NS(=O)(=O)c2ccc(N)cc2)ncn1`, for which the activation is -5.86%.

For the compound `Cc1nc(-c2ccc(Cl)cc2)oc1COC(C)(C)C(=O)O`, the activation was 1.67%.

Turning to `CCC(=C(c1ccc(O)cc1)c1ccc(OCCNC)cc1)c1ccccc1`, the activation was 62.8%.

As for `CN1C(=O)CC(C)(c2ccccc2)C1=O` (stereo not given), the activation is 23.4%.

On to `CC[C@H](c1ccc(O)cc1)[C@@H](CC)c1ccc(O)cc1`, for which the Potency is 12.3 µM (active).

For the compound `CCN1CCCC1=O`, the activation is 10.7%.

`CO[C@H]1C[C@@H]2CC[C@@H](C)[C@@](O)(O2)C(=O)C(=O)N2CCCC[C@@H]2C(=O)O[C@H]([C@H](C)C[C@@H]2CC[C@H](OP(C)(C)=O)[C@H](OC)C2)CC(=O)[C@H](C)C=C(C)[C@@H](O)[C@@H](OC)C(=O)[C@H](C)C[C@H](C)C=CC=CC=C1C`: the activation is 24.8%.

As to `O=C(O)CCC(=O)Nc1ccc(S(=O)(=O)Nc2nccs2)cc1`, the activation is -3.95%.

As to `CNC(=O)c1c(I)c(NC(=O)CCCCC(=O)Nc2c(I)c(C(=O)O)c(I)c(C(=O)NC)c2I)c(I)c(C(=O)O)c1I`, the activation is -10%.

On to `Cc1cc(NS(=O)(=O)c2ccc(N)cc2)no1`, for which the activation was -13.4% and 7.02%.

Turning to `C#C[C@]1(O)CC[C@H]2[C@@H]3CCC4=Cc5oncc5C[C@]4(C)[C@H]3CC[C@@]21C`, the activation was -14.2%.

With `CCC(=O)c1ccc(O)cc1`, the activation was -10%.

With `CC(C=CC1=C(C)CCCC1(C)C)=CC=CC(C)=CC(=O)O`, the activation is 15.8% and -23.6%.

In the case of `CNCc1ccccc1`, the activation is 6.21%.

With `Cc1[nH]cnc1CN1CCc2c(c3ccccc3n2C)C1=O`, the activation was -13.4%.

In the case of `COc1cc2c(cc1OC)C(=O)CC2`, the activation was -2.82%.

With `Cc1nc(NC(=O)N2CCC[C@@H]2C(N)=O)sc1-c1ccnc(C(C)(C)C(F)(F)F)c1`, the activation is -9.38%.

Consider `CCN(CC)c1ccc(C(=C2C=CC(=[N+](CC)CC)C=C2)c2cc(S(=O)(=O)O)ccc2S(=O)(=O)[O-])cc1`, for which the activation is -8.47%.

In the case of `CC(C)=CCCC(C)=CCCC(C)=CCCC(C)=CCCC(C)=CCCC(C)=CCCC(C)=CCCC(C)=CCCC(C)=CCO`, the activation is 8.65%.

Turning to `O=S(c1cc(Cl)cc(Cl)c1O)c1cc(Cl)cc(Cl)c1O`, the activation was -0.565%.

With `COc1ccc2ccc(=O)oc2c1CC=C(C)C`, the activation is -15%.

Turning to `O=C(O)c1ccc(OCCCOc2ccc(C(=O)O)cc2)cc1`, the activation is -13%.

Regarding `CCOc1cc(NC(C)=O)ccc1C(=O)OC`, the activation was -3.95%.

For the compound `C[C@H](N)C(=O)N[C@@H](C)C(=O)NC1[C@H]2CN(c3nc4c(cc3F)c(=O)c(C(=O)O)cn4-c3ccc(F)cc3F)C[C@@H]12` (stereo not given in full), the activation was -33.3%.

With `COc1ccc(-c2cc(=S)ss2)cc1`, the activation was -4.18%.

For the compound `Oc1ccccc1-c1nnco1`, the activation is -23.2%.

Turning to `CC(=O)Oc1ccc(C)cc1`, the activation was -17.5%.

Take `Nc1c(C(=O)Nc2ccc(F)cc2)sc2nc(-c3cccs3)cc(C(F)(F)F)c12`: the Potency is 1.53 µM (active).

Take `O=C(O)c1[nH]n(-c2ccc(S(=O)(=O)O)cc2)c(=O)c1N=Nc1ccc(S(=O)(=O)O)cc1`: the activation was 3.95%.

For the compound `NS(=O)(=O)c1ccc(Cl)c(S(N)(=O)=O)c1`, the activation was -10%.

For `O=S(=O)(O)c1cc(I)c(O)c2ncccc12`, the activation was 11.7%.

Values taken from PubChem BioAssay (NCATS).
